The record followed here is PubChem BioAssay (EPA / NIEHS).

Each structure is given as a SMILES string. Active and inactive are the calls of the source. Rule for the calls: active = hit-call score of the fitted dose curve at least 0.9, where 1 is the maximum; inactive = score below 0.9.

Read-out in the assay: catalase (CAT), CAT (gene 847)
The assay can be described thus: LTEA_HepaRG_CAT: Life Technologies and Expression Analysis (LTEA) Assay for catalase (CAT) using HepaRG (AID 2283452).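 For AC50: TaqMan qRT-PCR signal normalized to ACTB GAPDH and POLR2A housekeeping genes.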 As to conditions: mRNA level, 48 h; actives raise or lower the signal. On the procedure: LTEA_HepaRG is a cell based, multiplexed-readout assay that uses HepaRG, a human liver cell line, with measurements taken at 48 hours after chemical dosing on a 96-well plate.LTEA_HepaRG_CAT is one of 102 assay component(s) measured in the LTEA HepaRG cell culture assay. It is a marker of Oxidative Stress.Data from the assay component LTEA_HepaRG_CAT was analyzed into 1 endpoint. This assay endpoint, LTEA_HepaRG_CAT, was analyzed with bidirectional fitting relative to DMSO as the negative control and baseline of activity. Using a type of inducible reporter, measures of mRNA induction for gain or loss-of-signal activity can be used to understand regulation of transcription factor activity. To generalize the intended target to other relatable targets, this assay endpoint is annotated to the catalase intended target family, where the subfamily is oxidative stress.
A total of 1060 chemcials from the ToxCast library were tested in eight-point concentration-response experiments. Cell culture and cytotoxicity assays were conducted at Thermo Fisher Scientific's Custom Services facility (Madison, WI). A single lot of human HepaRG cells (Thermo Fisher Scientific, Frederick, MD) was used for the cell culture experiments. 96-well format collagen type I coated plates of human HepaRG cells were prepared using established methods. Briefly, cryopreserved HepaRG cells were thawed, plated at a density of approximately 100,000 cells/well in HepaRG Thaw, Plate, and General Purpose media (HPRG770, Thermo Fisher Scientific), and incubated for 48 hours. 0.5% DMSO was selected as vehicle control to balance the requisite need of DMSO in HepaRG cultures to maintain differentiation (for example, baseline metabolism, proportions of hepatocytes vs. cholangiocytes), while enabling further hepatic receptor pathway activation (for example, PXR and CAR) in response to chemical exposure. 48 hours after plating, the culture medium was replaced with HepaRG Serum-Free Incudtion Media. Cells were exposed to each test chemical in duplicate and maintained in CO2 incubators for another 48 hours. Chemical plates were thawed to room temperature and 200x concentrations of treatment groups were prepared. 8-point conentration-reponse curves were made with the highest exposure at 100 uM, followed by half-log dilutions, all in 0.5% DMSO. Each test plate contained variouse controls, induction positive controls (1mM phenobarbital), cytotoxicity positive controls ([…] aflatoxin B1), vehicle controls (0.5% DMSO), and total lysis controls (0.5% DMSO). Cell morphology images were taken using an Essen IncuCyte FLR automated microscope, with six 96-well plates imaged in about 24 minutes. Images were captured and exported and JPEG files. Spent culture media was transfered to black-well plates for the LDH assay, and remaining media was sorted at -80 C for later use. Cells were treated with RLT buffer and frozen until shipped for gene expression analysis. Total RNA was isolated from the cell suspension in 75 uL of Buffer RLT (Qiagen, Germantown, MD 20874) by Quintiles/Expression Analysis (Durham, NC) using a custom isolation procedure. Total RNA from each plate well was transferred to a preamplification plate. Fluidigm's 96.96 Dynamic ArrayTM (Fluidigm, Amsterdam, the Netherlands) technology was used for gene expression analyses by quantitative reverse transcription polymerase chain reaction (qRT-PCR, performed by Quintiles/Expression Analysis, Durham, NC)89. Standard TaqManTM Assays (Applied Biosystems/ThermoFisher Scientific, Foster City, CA) were used to assess the expression of 93 genes selected based on their selectivity and sensitivity to important hepatic receptors known to be modulated by environmental chemicals; importance in human hepatocyte functionality; and hepatotoxicity. […]
As to `CC(C)N1C(=O)c2ccccc2NS1(=O)=O`, the compound was classed as inactive.
On the same count and under the same terms, the same measure for `CS(=O)(=O)c1cc(C(F)(F)F)ccc1C(=O)c1cnoc1C1CC1`: “inactive”; for `CN=C=S`: “inactive”; for `Clc1cccc(C(Cl)(Cl)Cl)n1`: “inactive”.
Same read-out and setting: the same measure for `COC(=O)c1c(C(F)F)nc(C(F)(F)F)c(C2=NCCS2)c1CC(C)C`: “inactive”; for `CC1(C)CCC(=Cc2ccc(Cl)cc2)C1(O)Cn1cncn1` (stereo not given): “inactive”.
Consider `CCOc1nc(C(Cl)(Cl)Cl)ns1`, for which the result was inactive.
In the case of `C=C(C)CN(CC)c1c([N+](=O)[O-])cc(C(F)(F)F)cc1[N+](=O)[O-]`, the call was inactive.
Still for that read-out and setting: for `CCNC(=O)NC(=O)C(C#N)=NOC` the value was “inactive”.
Regarding `CO/N=C(/C1=NOCCO1)c1ccccc1Oc1ncnc(Oc2ccccc2Cl)c1F`, the AC50 is 19.7 µM (active).
As for `O=C1C2CC=CCC2C(=O)N1SC(Cl)(Cl)Cl` (stereo not given), the outcome was inactive.
With `OC(c1ccc(Cl)cc1)(c1ccc(Cl)cc1)C(Cl)(Cl)Cl`, the half-maximal activity concentration (AC50) is 71.2 µM (active).
`COc1cc(Cl)c(OC)cc1Cl`: the compound was classed as inactive.
For `CNC(=O)N(C)c1nnc(C(C)(C)C)s1`, the outcome was inactive.
With `CC(C)(C)C(=O)C(Oc1ccc(Cl)cc1)n1cncn1` (stereo not given), the compound was classed as inactive.
Turning to `Nc1c(Cl)c(Cl)nc(C(=O)O)c1Cl`, the compound was called inactive.
With `CCSC(=O)N1CCCCCC1`, the compound was called inactive.
As for `CCOc1nc(F)cc2nc(S(=O)(=O)Nc3c(Cl)cccc3Cl)nn12`, the compound was called inactive.
Same read-out and setting: for `CC(C)=CC1C(C(=O)OCc2coc(Cc3ccccc3)c2)C1(C)C` (stereo not given) the value was “inactive”; for `COCc1cnc(C2=NC(C)(C(C)C)C(=O)N2)c(C(=O)O)c1` (stereo not given), “inactive”.
As to `N#Cc1c(Cl)cccc1Cl`, the compound was classed as inactive.
On the same count and under the same terms, the same measure for `Nc1cnn(-c2ccccc2)c(=O)c1Cl`: “inactive”; for `Cc1nc(N(C)C)nc(OC(=O)N(C)C)c1C`: “inactive”; for `C=CCOC(=O)C(C)(C)OC(=O)c1cc(-n2c(=O)cc(C(F)(F)F)n(C)c2=O)ccc1Cl`: “inactive”.
Turning to `CCOc1cc(C(C)(C)C)ccc1C1COC(c2c(F)cccc2F)=N1` (stereo not given), the result was inactive.
Turning to `CCN(CC)c1nc(C)cc(OP(=S)(OC)OC)n1`, the outcome was inactive.
In the case of `CCOC(=O)C(C)OC(=O)c1cc(Oc2ccc(C(F)(F)F)cc2Cl)ccc1[N+](=O)[O-]` (stereo not given), the call was inactive.
In the case of `CC(C)C1(C)N=C(c2ncccc2C(=O)O)NC1=O` (stereo not given), the compound was classed as inactive.
As for `CC(C)Nc1nc(Cl)nc(NC(C)C)n1`, the AC50 is 16.8 µM (active).
Regarding `Nc1c(Cl)c(F)nc(OCC(=O)O)c1Cl`, the call was inactive.
In the case of `COCC(=O)N(c1c(C)cccc1C)C(C)C(=O)OC` (stereo not given), the call was inactive.
As to `CS(=O)(=O)c1ccc(C(=O)C2C(=O)CCCC2=O)c([N+](=O)[O-])c1`, the call was inactive.
`CC1(C)CON(Cc2ccccc2Cl)C1=O`: the call was inactive.
Turning to `CC(C)NC(=O)N1CC(=O)N(c2cc(Cl)cc(Cl)c2)C1=O`, the AC50 was 13.3 µM (active).
With `COP(=O)(OC)O/C(C)=C/C(=O)N(C)C`, the call was inactive.
`COC(=O)NC(=S)Nc1ccccc1NC(=S)NC(=O)OC`: the outcome was inactive.
Consider `CC(C)N1C(=O)N(c2ccccc2)CSC1=NC(C)(C)C`, for which the AC50 is 75.4 µM (active).
In the case of `CCC(C)n1c(=O)[nH]c(C)c(Br)c1=O` (stereo not given), the AC50 was 40.4 µM (active).
For the compound `CCCN(CC)CC1COC2(CCC(C(C)(C)C)CC2)O1` (stereo not given), the call was inactive.
Turning to `CCCC(=NOCC)C1=C(O)CC(CC(C)SCC)CC1=O` (stereo not given), the outcome was inactive.
